From PubChem BioAssay
SENP6 block – blocks the human protease SENP6; Q9GZR1; Recombinant SENP6 catalytic domain, aminoluciferin luminescence; inhibition, % at 10 µM; actives 1.8% (n = 330,000); AID 2599;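 active means inhibition above about 50% at the single tested dose, limit read from the data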
SENP7 inh – SENP7 protease inhibition; inhibition, % at 5 µM; recombinant SENP7, Z-RLRGG-aminoluciferin luminescence, 40 min; actives 1.5% (n = 330,000); AID 434973;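 active means inhibition above about 50% at the single test dose, limit read from the data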
Target sequence (Q9BQF6 706-1050 limits assumed): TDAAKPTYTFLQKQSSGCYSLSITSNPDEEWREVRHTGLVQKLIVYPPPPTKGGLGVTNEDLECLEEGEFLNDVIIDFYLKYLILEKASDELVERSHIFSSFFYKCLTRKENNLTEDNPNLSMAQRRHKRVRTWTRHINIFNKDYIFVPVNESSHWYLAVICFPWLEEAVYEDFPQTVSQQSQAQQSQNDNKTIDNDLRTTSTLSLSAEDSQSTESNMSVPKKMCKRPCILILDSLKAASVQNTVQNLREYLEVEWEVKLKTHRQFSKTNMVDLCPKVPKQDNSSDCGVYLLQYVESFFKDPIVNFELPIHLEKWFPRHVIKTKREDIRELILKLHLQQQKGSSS
HSP90 inh – inhibitors of HSP90 luciferase refolding in rabbit reticulocyte lysate; actives 0.91% (n = 290,000); luciferase refolding luminescence, 3 h; inhibition, % at 5.6 µM; AID 1789;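 active means inhibition above the screen-wide mean plus 3 SD, computed separately per campaign, cut at about 16% in these data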;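 further: inhibitors lower the luminescence because luciferase stays unfolded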
SENP8 block-1 – blocks the human protease SENP8; actives 1.2% (n = 330,000); inhibition, % at 10 µM; Q96LD8; purified SENP8, Z-RLRGG-aminoluciferin cleavage, luminescence; in the data active means inhibition above about 50%
Target sequence (Q96LD8 whole entry, looked up): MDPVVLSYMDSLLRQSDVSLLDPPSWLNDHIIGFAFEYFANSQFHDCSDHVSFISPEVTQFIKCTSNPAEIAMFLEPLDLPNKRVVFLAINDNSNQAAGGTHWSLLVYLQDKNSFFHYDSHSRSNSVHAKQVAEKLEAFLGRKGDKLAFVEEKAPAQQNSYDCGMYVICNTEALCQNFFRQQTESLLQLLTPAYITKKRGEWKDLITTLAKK
SENP8 block-2 – inhibitors of human SENP8 protease. AID 602440. actives 0.64% (n = 360,000). inhibition, % at 20 µM. recombinant SENP8, Nedd8 substrate fluorescence; in the data active means inhibition mostly above about 40%, no sharp cut-off; inactive means mostly below about 27%
SENP8 confirm – confirmation of human SENP8 protease inhibitors. Recombinant SENP8, Z-RLRGG-aminoluciferin luminescence, 60 min. actives 40% (n = 6,200). inhibition, % at 12.5 µM. shares compounds with SENP7 inh;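 active means mean inhibition across replicates above about 50%, limit read from the data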
SENP6 conf – confirmation of human SENP6 protease inhibitors | actives 58% (n = 6,200) | recombinant SENP6, Z-RLRGG-aminoluciferin luminescence | shares compounds with SENP7 inh | inhibition, % at 12.5 µM
SENP7 confirm – confirmation of human SENP7 protease inhibitors | shares compounds with SENP7 inh | recombinant SENP7, Z-RLRGG-aminoluciferin luminescence, 40 min | inhibition, % at 12.5 µM | actives 69% (n = 6,200) | AID 488917
Casp3 SENP sel – inhibits human caspase-3 in SENP selectivity test | actives 60% (n = 6,200) | purified caspase-3, Z-DEVD-aminoluciferin luminescence, 60 min | shares compounds with SENP7 inh | inhibition, % at 12.5 µM;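 active means mean inhibition above about 50%, limit read from the data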
SENP luc ctr – luminescence interference (SENP counter-screen); Pre-incubated SENP8/Z-RLRGG-aminoluciferin, luciferase luminescence interference; shares compounds with SENP7 inh; AID 488919; inhibition, % at 12.5 µM; actives 39% (n = 6,200);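 active means mean inhibition above about 50% when retested at one dose, limit read from the data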
Large screens that a line does not name were inactive (follow-up assays come after a bar, where shown). Hits are enriched below; roughly 2.8% of the tested compounds scored in any of these assays.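 How the source made its calls, unless noted: active means mean inhibition above about 50% in the one-dose retest (limit read from the data); inactive means the rest.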

O=C(NCc1ccco1)c1cc2ccc(O)cc2oc1=O	SENP6 block 98, SENP7 inh 96, SENP8 block-1 95 | SENP8 confirm 99 | SENP6 conf 100 | SENP7 confirm 103 | Casp3 SENP sel 99 | SENP luc ctr 99
Cc1cc(C)nc(NC(=O)/C=C/c2ccc(Cl)cc2Cl)c1	SENP6 block 76.3, SENP7 inh 58.6, SENP8 block-1 61.5 | SENP8 confirm inactive | SENP6 conf inactive | SENP7 confirm 78.7 | Casp3 SENP sel inactive | SENP luc ctr inactive
Cc1cccc(/C=C/c2nc3ccccc3c(=O)[nH]2)c1	SENP6 block 86.7, SENP7 inh 97.4, SENP8 block-1 74.9 | SENP8 confirm inactive | SENP6 conf 68.4 | SENP7 confirm inactive | Casp3 SENP sel 78.9 | SENP luc ctr inactive
O/N=C1\CC/C(=N\O)c2nn(-c3ccccc3Cl)nc21	none
CC(C)(C)OC(=O)NC(Cc1ccccc1)C(=O)O (stereo unspecified)	none
O=C(Nc1ccc(N2CCOCC2)cc1N1CCOCC1)c1cccs1	none
O=C(Nc1ccc(OCc2ccccc2)cc1)Nc1ccccc1C(=O)NCCCN1CCOCC1	SENP6 block 95.1, SENP7 inh 97.2, SENP8 block-1 95.4 | SENP8 confirm 98.5 | SENP6 conf 99.5 | SENP7 confirm 103.4 | Casp3 SENP sel 97.9 | SENP luc ctr 88.3
COc1ccc(/C=C/c2nnc(NC(C)=O)s2)cc1	none
COc1ccc(C2=NN(CN3C(=O)C(=O)c4ccccc43)C(c3ccc(Br)cc3)C2)cc1 (stereo unspecified)	SENP7 inh 81 | SENP8 confirm inactive | SENP6 conf inactive | SENP7 confirm inactive | Casp3 SENP sel inactive | SENP luc ctr inactive
CCOC(=O)C1(C)C(C(=O)OC)=C(c2ccc(OC)cc2)c2ccccc2N1C(=O)OC (stereo unspecified)	none (no result: SENP6 block, HSP90 inh, SENP8 block-1)
COC(=O)c1ccc(COC(=O)c2ccc(CS(=O)(=O)c3ccc(C)cc3)cc2)cc1	none
O=S(=O)(c1ccccc1)c1nc(-c2ccccc2Cl)oc1NCCCN1CCOCC1	none (no result: HSP90 inh)
O=C(NC(=O)c1ccccc1O)c1ccc(C(F)(F)F)cc1	SENP6 block 76, SENP7 inh 78, SENP8 block-1 71 | SENP8 confirm 76 | SENP6 conf 75 | SENP7 confirm 84 | Casp3 SENP sel 84 | SENP luc ctr inactive
N#Cc1ccc(OCC(=O)N2CCc3ccccc32)cc1	none (no result: HSP90 inh)
CCC1CCCCN1C(=O)CSc1nc2c(cnn2-c2ccc(C)cc2)c(=O)[nH]1 (stereo unspecified)	none
Brc1ccc(-c2cn3nc4c(nc3n2)CCCC4)cc1	SENP6 block 70, SENP8 block-1 74 | SENP8 confirm inactive | SENP6 conf 66 | SENP7 confirm 60 | Casp3 SENP sel inactive | SENP luc ctr inactive
O=C(Nc1ccc(F)cc1)c1nsc(Cl)c1Cl	SENP6 block 94, SENP7 inh 83, SENP8 block-1 84 | SENP8 confirm 62 | SENP6 conf 87 | SENP7 confirm 97 | Casp3 SENP sel 90 | SENP luc ctr 57
Clc1ccccc1-c1nc(-c2ccc(Br)o2)no1	SENP6 block 86, SENP7 inh 82, SENP8 block-1 83 | SENP8 confirm inactive | SENP6 conf 85 | SENP7 confirm 97 | Casp3 SENP sel 68 | SENP luc ctr 73
Fc1ccc(OCc2nc3ccccc3s2)cc1	SENP6 block 97, SENP7 inh 94, SENP8 block-1 90 | SENP8 confirm 82 | SENP6 conf 92 | SENP7 confirm 102 | Casp3 SENP sel 90 | SENP luc ctr 79
CCc1ccc(C(=O)c2cc3ccc(O)cc3oc2=O)cc1	SENP6 block 60 | SENP8 confirm 66 | SENP6 conf 62 | SENP7 confirm 84 | Casp3 SENP sel 71 | SENP luc ctr 66
Cc1[nH]n(C(N)=S)c(=O)c1N=Nc1cc(C(F)(F)F)ccc1Cl	none
Cn1c(=O)[nH]c(=O)c2c1nc(Br)n2CCCO	none
O=C(Nc1ccccc1C(=O)NCCCN1CCOCC1)c1ccc(F)cc1F	none
Cc1c(-c2ccc(Br)cc2)nc2ccccn12	SENP6 block 95.6, SENP7 inh 89.9, SENP8 block-1 87.9 | SENP8 confirm inactive | SENP6 conf 88.5 | SENP7 confirm 99.6 | Casp3 SENP sel 88.0 | SENP luc ctr 88.6
CC(=O)Nc1ccc(S(=O)(=O)NC2=C(N3CCN(Cc4ccccc4)CC3)C(=O)c3ccccc3C2=O)cc1	none (no result: SENP6 block, SENP7 inh, SENP8 block-1)
CC(C)NC(=O)Nc1ccc2c(c1)C(=O)N([C@H](C)CO)C[C@H](C)[C@@H](CN(C)S(=O)(=O)c1ccccc1)O2	none (no result: HSP90 inh)
CC1=C(C(=O)N2CCCCCC2)CC(CC(=O)NCCCCc2ccccc2)C(=O)N1Cc1ccccc1 (stereo unspecified)	none (no result: SENP6 block, SENP7 inh, HSP90 inh, SENP8 block-1)
COc1ccc(-n2c(NC(=O)c3ccco3)c(C#N)c3nc4ccccc4nc32)cc1	SENP6 block 97.5, SENP7 inh 86.5, SENP8 block-1 95.0 | SENP8 confirm inactive | SENP6 conf 68.4 | SENP7 confirm 53.5 | Casp3 SENP sel inactive | SENP luc ctr inactive
c1coc(-c2nc(-c3ccncc3)no2)c1	SENP6 block 72, SENP7 inh 62 | SENP8 confirm inactive | SENP6 conf 53 | SENP7 confirm 85 | Casp3 SENP sel 82 | SENP luc ctr inactive
Cc1[nH]c2ccccc2c1C(=O)C(=O)Nc1ccc2c(c1)OCCO2	none
O=C(O)c1ccc(/C=C/c2nc3ccccc3c(=O)[nH]2)cc1	SENP6 block 97.4, SENP7 inh 99.7, SENP8 block-1 94.9 | SENP8 confirm 96.7 | SENP6 conf 97.5 | SENP7 confirm 101.9 | Casp3 SENP sel 97.7 | SENP luc ctr 55.5
COc1ccc(-c2cc(=O)c3cc(O)ccc3o2)cc1	SENP6 block 69, SENP7 inh 78, SENP8 block-1 53 | SENP8 confirm inactive | SENP6 conf inactive | SENP7 confirm 87 | Casp3 SENP sel 73 | SENP luc ctr inactive
O=C(COC(=O)c1cccnc1Cl)c1ccc(Cl)cc1Cl	SENP6 block 85, SENP7 inh 67 | SENP8 confirm inactive | SENP6 conf inactive | SENP7 confirm 88 | Casp3 SENP sel 78 | SENP luc ctr 74
C/C(=N\Nc1ccc(Cl)c(C(=O)O)c1)c1ccc2c(c1)OCO2	none
Fc1ccc(-c2nnc(-c3ccc(Cl)cc3)o2)cc1	SENP7 inh 55.5 | SENP8 confirm inactive | SENP6 conf inactive | SENP7 confirm inactive | Casp3 SENP sel inactive | SENP luc ctr inactive
O=C(Nc1cccc(Cl)c1)N1CCc2ccccc2C1	SENP6 block 51 | SENP8 confirm inactive | SENP6 conf inactive | SENP7 confirm 78 | Casp3 SENP sel inactive | SENP luc ctr inactive
CSc1ccccc1NC(=O)Nc1ccccc1	SENP6 block 90, SENP7 inh 81, SENP8 block-1 66 | SENP8 confirm inactive | SENP6 conf 82 | SENP7 confirm inactive | Casp3 SENP sel 83 | SENP luc ctr 83
